# Screening data from PubChem.
# MOR-DOR ag = agonists of human mu-delta opioid receptor heterodimerization. activation, % at 9.3 µM. P35372+P41143. cells, OPRM1-OPRD1 heterodimerization, luminescence. 0.3% of 340,000 active; in the data active means activation above about 18%;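 further: 0% = vehicle-treated cells and 100% = reference agonist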
# HTR5A ag = counter-screen for OPRM1-OPRD1 agonists: human HTR5A agonism; P47898; HTR5A agonist assay, luminescence, cell-based; activation, % at 9.3 µM; 0.61% of 340,000 active; in the data active means activation mostly above about 9.5%, no sharp cut-off; inactive means mostly below about 7.6%;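 further: 0% = cells with vehicle only and 100% = reference agonist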
# MOR-DOR inv ag = inverse agonists of human mu-delta opioid receptor heterodimerization; P35372+P41143; cell-based MOR-DOR heterodimer luminescence, inverse agonism; inhibition, % at 9.3 µM; 0.21% of 340,000 active; AID 504357; in the data active means inhibition above about 22%, passing the limit was not always enough;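 further: 0% = cells with DMSO and 100% = wells without cells with DMSO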
# m5-HT2A agonist = mouse HTR2A agonism via beta-arrestin recruitment; P35363; CHO-K1 mHTR2A beta-arrestin complementation, luminescence; percent of 30 µM serotonin response; activation, % at 7.6 µM; 0.66% of 360,000 active; AID 624169;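 active means activation above a run cutoff, the mean activation of all tested compounds plus 3 SD, cut at about 14% in these data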;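 further: 0% = plate median of compound wells and 100% = 30 µM serotonin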
# Target sequence (P35363 whole entry, looked up): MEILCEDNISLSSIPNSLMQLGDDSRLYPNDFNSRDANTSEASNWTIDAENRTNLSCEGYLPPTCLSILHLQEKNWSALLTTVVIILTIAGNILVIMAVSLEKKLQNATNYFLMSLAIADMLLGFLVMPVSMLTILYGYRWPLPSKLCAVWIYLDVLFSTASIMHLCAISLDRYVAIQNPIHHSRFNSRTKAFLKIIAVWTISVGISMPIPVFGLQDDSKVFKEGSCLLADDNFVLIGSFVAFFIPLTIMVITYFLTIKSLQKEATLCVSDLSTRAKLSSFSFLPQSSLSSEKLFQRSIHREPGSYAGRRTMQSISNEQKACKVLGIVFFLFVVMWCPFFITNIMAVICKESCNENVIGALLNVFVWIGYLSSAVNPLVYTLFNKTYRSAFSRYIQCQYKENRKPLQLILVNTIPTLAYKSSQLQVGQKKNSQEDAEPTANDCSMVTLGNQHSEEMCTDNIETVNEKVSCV
# HTR5A inv ag = inverse agonist of human HTR5A in OPRM1-OPRD1 counter-screen. HTR5A cell line, luminescence, inverse agonism. inhibition, % at 9.3 µM. 0.083% of 340,000 active; in the data active means inhibition mostly above about 23%, no sharp cut-off; inactive means mostly below about 18%;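 further: 0% = cells with DMSO and 100% = no-cell wells with DMSO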
# MOR-DOR inv conf = confirmation of human OPRM1-OPRD1 heterodimerization inverse agonists. shares compounds with MOR-DOR inv ag. cells expressing OPRM1/OPRD1 heterodimer, luminescence. inhibition, % at 9.3 µM. 20% of 580 active. AID 504900; in the data active means inhibition above about 32%;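 further: 0% = cells with DMSO and 100% = wells lacking cells with DMSO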
# HTR5A inv count = HTR5A inverse agonism, opioid heterodimer counter-screen; 580 tested, under 10 active; HTR5A-expressing cells, luminescence; AID 504914; shares compounds with MOR-DOR inv ag; inhibition, % at 9.3 µM; call rule not given here;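 further: 0% = cells with DMSO and 100% = no-cell wells with DMSO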
# An asterisk follows results filed as active; i = inactive; · = not tested or not shown. An excerpt weighted towards active compounds, which were near 1.6% of everything screened.
SMILES,MOR-DOR ag,HTR5A ag,MOR-DOR inv ag,m5-HT2A agonist,HTR5A inv ag,MOR-DOR inv conf,HTR5A inv count
Cc1ccc(C(=O)NNc2ncnc3c2cnn3C)cc1,-4,4,21,-1,-20,·,·
COc1ccccc1C(=O)N1CCN(C(=O)[C@H]2O[C@@H](n3ccc(N)nc3=O)[C@H](O)[C@@H]2O)CC1,·,·,·,2,·,·,·
O=C1C(=O)N(Cc2cccc([N+](=O)[O-])c2)c2ccccc21,-10,1,52*,-2,17,17,13
CCOC(=O)[C@]12CCCC=C1N(Cc1ccc(Cl)cc1Cl)C(=O)[C@H](CC(=O)NCCC(C)C)C2,·,·,·,-6,·,·,·
CCCC(=O)OCCNc1cc(Sc2nc3ccccc3[nH]2)c2nonc2c1[N+](=O)[O-],-8,-8,35*,-10,18,26,-4
COc1cc(-n2nc(C)c3c2OC(N)=C(C#N)C3c2ccccc2)c(Cl)c(Br)c1O (stereo not drawn),-8,-4,34*,-8,10,20,15
CCN(CC)C(=O)c1cccc(-c2csc(C(O)(c3ccccc3)C(F)(F)F)n2)c1 (stereo not drawn),·,·,·,-4,·,·,·
O=C1C(=O)N(CNc2cccnc2)c2ccccc21,-10,0,51*,1,9,14,6
Cc1ccc(C(=O)Nc2ccccc2[N+](=O)[O-])cc1S(=O)(=O)N1CCOCC1,-6,2,39*,-4,-3,-430,5
CN1C(=O)C(O)(C2COC(C)(C)CC2=O)c2ccccc21 (stereo not drawn),-8,-2,32*,1,5,10,-1
Nc1c(Cl)ncnc1N/N=C/c1ccc2ccccc2n1,-6,-2,32*,-7,6,16,8
Fc1ccccc1NC(=S)NNc1ncc(C(F)(F)F)cc1Cl,-8,-8,44*,-3,16,-59,-2
CCOCCCNC(=S)NNC(=O)CCn1nc(C)c(Br)c1C,-8,-3,45*,-16,5,-13,-16
Nc1ccc2c(c1)CC(=O)c1ccccc1S2,-8,1,45*,-3,-8,i,6
COc1ccc(S(=O)(=O)Nc2c(C)n(C)n(-c3ccccc3)c2=O)c(Cl)c1Cl,-6,-2,31*,4,6,-180,1
COc1ccccc1OCC(O)Cn1c(=N)n(Cc2ccccc2)c2ccccc21 (stereo not drawn),2,-1,-13,-6,18,·,·
Cn1c(NNC(=O)c2cccc3ccccc23)cc(=O)n(C)c1=O,-4,8,23*,4,-8,-36,4
O=C(CCS(=O)(=O)c1ccccc1)NCCS(=O)(=O)c1ccccc1,-3,-2,14,0,5,·,·
O=C1c2ccccc2C(c2nnnn2-c2ccc3c(c2)OCCO3)N1Cc1cccc(F)c1 (stereo not drawn),·,·,·,-3,·,·,·
OC(c1ccc(Cl)c(F)c1)c1ncc(-c2cccc3ccccc23)[nH]1 (stereo not drawn),·,·,·,5,·,·,·
Cc1cc(C)cc(NC(=O)c2cccc3c2C(=O)N(C2CCCCC2)C3)c1,-2,1,9,6,16,·,·
Cc1cc2c(cc1C)CSC(c1ccc3ccccc3c1O)SC2,-1,-4,8,-3,11,·,·
Cc1nn(CCC(=O)NNC(=S)NCC(C)C)c(C)c1Br,-15,-11,75*,-26,37,-33,-10
Cc1nc2ccc(C(=O)N(C)Cc3ccco3)cn2c1N(C)C(=O)CCc1ccccc1,·,·,·,4,·,·,·
CCOC(=O)CN1C(=O)C(=O)c2cccc(C)c21,-15,-9,75*,-2,24,i,-108
SMILES,MOR-DOR ag,HTR5A ag,MOR-DOR inv ag,m5-HT2A agonist,HTR5A inv ag,MOR-DOR inv conf,HTR5A inv count
O=C1C(=O)N(CCCc2ccccc2)c2ccccc21,-9,-3,43*,-2,5,90*,2
COC(=O)[C@]12CCCCC=C1N(Cc1ccccc1)C(=O)[C@H](CC(=O)N1CCSCC1)C2,·,·,·,1,·,·,·
O=C1Nc2ccc(F)cc2C12Nc1ccccc1-c1nnc(SCc3ccccc3)nc1O2 (stereo not drawn),-14,-6,79*,-5,16,70*,8
O=C(C(=O)N1CCN(c2ccncc2)CC1)c1cccc(Br)c1,·,·,·,-7,·,·,·
O=C(O)c1ccccc1C(=O)NNc1ccc(Cl)cc1,-7,0,39*,-4,-10,9,-10
COc1cccc(C(C)(O)c2nc(-c3cc(F)cc(F)c3)cs2)c1 (stereo not drawn),·,·,·,0,·,·,·
CC(=O)c1cccc(N=C2C(=O)Nc3ccccc32)c1,-9,-1,59*,-5,21,37*,4
NC(=O)c1ccccc1NCC(=O)c1ccc(Cl)cc1,-8,-1,46*,0,4,i,-7
Cc1ccccc1NC(=S)N1CCN(C(=O)c2ccco2)CC1,-1,-4,7,3,1,·,·
C[C@H](NC(=O)COc1ccccc1)C(=O)OCC(=O)c1cc2ccccc2o1,-15,-8,80*,-11,33*,-154,12
CC(C)(C)NC(=O)CN(Cc1cccs1)C(=O)CN1C(=O)C(=O)c2ccccc21,-6,6,33*,-2,-16,24,14
O=C(Nc1cccc2ccccc12)c1csc(COCCO)n1,·,·,·,0,·,·,·
O=C(Cc1ccccc1)NNc1ccc2ccccc2c1,-6,1,33*,5,16,-29,2
O=C(CN1C(=O)C(=O)c2ccccc21)c1ccc(Cl)cc1,-8,1,46*,3,1,-79,-9
CN1C=CC(C(C(N)=O)c2ccccc2)c2ccccc21 (stereo not drawn),·,·,·,6,·,·,·
CCN(CC)C(=O)C1=C(C)N(Cc2ccc(C(C)(C)C)cc2)C(=O)C(CC(=O)NC(c2ccccc2)c2ccccc2)C1 (stereo not drawn),·,·,·,9,·,·,·
C=CCNc1ncnc2c1ncn2[C@H]1CN(Cc2ccc(-c3ccccc3)cc2)C[C@@H](CO)O1,·,·,·,1,·,·,·
Cc1cccc(NC(=S)NC(=O)c2ccco2)n1,-3,-3,22*,-1,-14,-35,-90
COc1cc(/C=N/NC(=O)CNC(=O)c2ccco2)ccc1O,-4,2,20,-2,-5,·,·
CCOC(=O)[C@]12CCCC=C1N(Cc1ccco1)C(=O)[C@H](CC(=O)N1CCOCC1)C2,·,·,·,0,·,·,·
Cn1c(SSc2ccc(-c3cccnc3)n2C)ccc1-c1cccnc1,-8,0,41*,-1,-1,30,13
COc1ccc2c(c1)C(=O)C(=O)N2CC1COc2ccccc2O1 (stereo not drawn),-8,-5,38*,0,18,22,-2
O=C(O)c1cc(S(=O)(=O)N2CCCCC2)ccc1Cl,0,8,0,4,-10,·,·
Cc1ccc([N+](=O)[O-])cc1N=C1C(=O)Nc2ccccc21,-11,-7,50*,-4,26,-51,-101
